High-throughput results deposited in PubChem by several laboratories.
proKLK7 act: proKLK7 zymogen activators, primary screen, biochemical, fluorescence intensity. purified proKLK7, EDANS-DABCYL substrate fluorescence; 100% is mature enzyme control, 0% vehicle. activation, % at 7 µM. actives 0.9% (n = 370,000);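 active = activation above the mean of all tested compounds plus 3 SD, computed per campaign excluding outliers beyond control limits, cut at about 13% in these data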
FAS-TE inh: FAS thioesterase domain inhibitors, primary screen, biochemical, fluorescence intensity, uHTS; recombinant FAS-TE, OMFH fluorogenic substrate, fluorescence endpoint; Fatty acid synthase (Homo sapiens), P49327; inhibition, % at 15 µM; actives 0.67% (n = 360,000);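 active = compounds whose normalised, plate-corrected inhibition of enzyme fluorescence in the single-dose primary screen is 50% or more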;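 note: 0% = DMSO with enzyme and 100% = substrate without enzyme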
Neddylation inh: inhibitors of cullin neddylation, primary screen, biochemical, TR-FRET, uHTS, NAE and Ubc12; NEDD8-conjugating enzyme Ubc12 (Homo sapiens) + NEDD8-activating enzyme E1 regulatory …; calls only at 25 µM; AID 651699, 2012; actives 0.58% (n = 360,000); in the data active = inhibition above about 36%
Target sequence (P61081 whole entry, looked up): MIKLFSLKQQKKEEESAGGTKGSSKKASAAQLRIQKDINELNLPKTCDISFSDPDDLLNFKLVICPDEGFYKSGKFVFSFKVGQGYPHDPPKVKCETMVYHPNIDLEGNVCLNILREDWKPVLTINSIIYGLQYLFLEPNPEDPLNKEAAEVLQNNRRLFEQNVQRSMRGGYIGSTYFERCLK
Target sequence (Q13564 whole entry, looked up): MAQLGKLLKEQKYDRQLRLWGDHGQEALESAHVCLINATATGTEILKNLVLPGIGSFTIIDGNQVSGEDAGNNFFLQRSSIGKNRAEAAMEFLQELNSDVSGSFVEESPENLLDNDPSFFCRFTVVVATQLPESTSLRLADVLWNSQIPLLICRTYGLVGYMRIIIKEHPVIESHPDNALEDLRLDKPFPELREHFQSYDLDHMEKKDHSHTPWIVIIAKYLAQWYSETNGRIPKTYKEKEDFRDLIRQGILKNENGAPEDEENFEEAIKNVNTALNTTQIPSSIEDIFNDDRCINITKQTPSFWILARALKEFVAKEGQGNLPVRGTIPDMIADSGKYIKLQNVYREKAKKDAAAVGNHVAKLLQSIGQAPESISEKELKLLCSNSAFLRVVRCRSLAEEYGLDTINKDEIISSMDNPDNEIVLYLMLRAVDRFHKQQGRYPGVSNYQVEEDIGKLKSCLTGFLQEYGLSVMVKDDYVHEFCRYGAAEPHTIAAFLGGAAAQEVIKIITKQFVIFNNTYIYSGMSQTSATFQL
PfG6PD inh: PfG6PD enzyme inhibitors, primary screen, biochemical, fluorescence intensity, uHTS; glucose-6-phosphate dehydrogenase-6-phosphogluconolactonase (Plasmodium falciparum 3D7); PfGluPho enzyme, NADPH resazurin-diaphorase fluorescence; inhibition, % at 20 µM; actives 0.78% (n = 350,000); AID 504690, 2011;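 active = inhibition reaching at least a set limit at 20 µM in the primary screen, cut at about 59% in these data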;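 note: 0% = DMSO wells with substrate and 100% = DMSO wells lacking glucose-6-phosphate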
Neddyl inh conf: blockade of NEDD8 conjugation to cullin – biochemical, TR-FRET, single concentration, confirmation; shares compounds with Neddylation inh; TR-FRET cullin neddylation biochemical assay; calls only at 25 µM; actives 13% (n = 1,800); in the data active = inhibition above about 40%;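 note: neddylation substrate is the cullin 1 ring ligase complex with SKP2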
* marks the source's active call; other numbers are inactive results; i = inactive; / = not tested or not shown; + = active, no number. This is a sample that favours compounds with a hit; in the whole collection about 2.7% have one here.

SMILES	proKLK7 act	FAS-TE inh	Neddylation inh	PfG6PD inh	Neddyl inh conf
C[C@@H](NC(=O)c1nc[nH]c1C(=O)N[C@@H](CCCCNC(=O)OC(C)(C)C)C(=O)OC(C)(C)C)c1ccccc1	0	18	i	25	/
O=C(c1cccc(Cl)c1)N1CCN(c2ccc(N3CCOCC3)nn2)CC1	3	-6	+	-14	/
O=C(N/N=C/c1ccccc1O)C1CC(=O)N(c2ccc(Cl)cc2)C1 (stereo unspecified)	-40	19	+	-10	/
CCOC(=O)C1CCN(C(=O)c2cn(CCOC)c(=O)c3c2c2ccccc2n3C)CC1	1	-5	i	1	/
CCN(CC)S(=O)(=O)c1ccc2oc(C(=O)N3CCc4ccccc4C3)c(C)c2c1	/	38	i	19	/
Cc1cc(N/C(=N/S(=O)(=O)c2cc(F)ccc2F)c2ccccc2)n(-c2ccccc2)n1	0	18	/	7	/
Cc1ncccc1C(=O)N1CCCC(C(=O)c2ccc3c4c(cccc24)CC3)C1 (stereo unspecified)	-3	-27	i	8	/
Cc1cccn2c(=O)c3cc(C(=O)NCc4ccc(F)cc4)c(=N)n(CC4CCCO4)c3nc12 (stereo unspecified)	-4	5	i	-5	/
COC(=O)c1cccc([N+](=O)[O-])c1CN1CCCC(C(N)=O)C1 (stereo unspecified)	0	-3	+	0	i
CCN(CC)CCCNC(=O)c1cc2c(=O)n(CC)c3ccccc3c2s1	12	0	/	19	/
C[C@@H]1ON(C)[C@H]2C[C@H]3c4cc(-c5cc6ccccc6o5)ccc4CCN3C[C@@H]12	3	/	/	/	/
CCOC(=O)CC[C@@]1(C(=O)OCC)C[C@@H](CC(=O)N2CCN(C(=O)c3ccco3)CC2)C(=O)N2CCCC=C21	1	/	/	/	/
CCOC(=O)c1sc(-c2cccs2)nc1C	-1	8	+	1	i
CCOC(=O)N1CCN(S(=O)(=O)c2ccc3c4c(cccc24)C(=O)N3)CC1	9	-4	+	-18	+
CC(C)Nc1ncnc2c1cnn2-c1ccccc1	0	-2	i	21	/
NS(=O)(=O)c1ccc(N/N=C/c2ccc(O)cc2O)c([N+](=O)[O-])c1	0	11	i	1	/
CCCCCCCCN1C(=O)[C@@H](CC(=O)NCc2cccc3ccccc23)C[C@@]2(C(=O)OC)C1=C[C@H](COCc1ccccc1)O[C@@H]2C	0	/	/	/	/
CCOC(=O)N1CCN(C(=O)c2cc3c(=O)n4cccc(C)c4nc3s2)CC1	2	0	/	2	/
CS(=O)(=O)N(CC(=O)N/N=C/c1cccc2c1OCCO2)c1ccccc1Br	-3	6	+	-1	+
COC(=O)[C@]1(C#N)CC(=O)N(c2ccccc2)[C@@H]1c1ccccc1	0	/	/	/	/
CCOc1ccc(/C=N/NC(=O)c2cc3ccccc3cc2OC)cc1	-2	17	+	3	i
O=C(/C=C/c1cccs1)Nc1ccc(N2CCOCC2)c(S(=O)(=O)Nc2ccccc2Cl)c1	-4	27	i	1	/
COC(=O)C1=C(C)NC2=C(C(=O)CC(C)(C)C2)C1c1cnn(C)c1C (stereo unspecified)	10	-15	+	-4	/
COc1ccccc1Oc1ccc(S(=O)(=O)N2CCOCC2)cc1S(=O)(=O)N1CCOCC1	0	4	i	10	/
CCOC(=O)C1CCN(C(=O)COc2ccc3c(C)cc(=O)oc3c2)CC1	-2	4	+	-3	i
SMILES	proKLK7 act	FAS-TE inh	Neddylation inh	PfG6PD inh	Neddyl inh conf
N#Cc1ccc(NC(=O)c2cc(=O)c3ccccc3o2)cc1	0	-6	+	-7	i
Cc1c2ccccc2nc2ccccc12	5	2	+	19	i
O=C(Nc1ccccc1)O[C@@H]1C[C@H]2CCCC(=O)N3CC[C@@H](C1)[C@@H]23	0	-11	i	2	/
O=C1OC(C(Cl)(Cl)Cl)Nc2ccccc21 (stereo unspecified)	1	-4	+	/	i
COC(=O)c1ccc(NCc2cc(O)ccc2O)cc1O	2	-2	i	28	/
Cc1cc(C)n2nc3ccccc3c2n1	0	-8	+	6	i
Cn1c(=O)c2c(nc(N/N=C/c3ccc(OC(=O)c4ccco4)cc3)n2Cc2ccccc2Cl)n(C)c1=O	/	25	+	5	i
Cc1ccc2c(c1)-c1c(cnn1CC(=O)NCCc1ccc(O)cc1)CO2	0	/	/	/	/
Cc1c(C)c2ccc(OCC(=O)Nc3ccc(CN4CCOCC4)cc3)cc2oc1=O	1	2	+	-3	i
CC(C)NC(=O)c1cc(C2CCCCN2S(=O)(=O)c2ccc(F)cc2F)on1 (stereo unspecified)	1	-3	i	/	/
CC(=O)NCC1CCCN(Cc2cn(-c3ccccc3)nc2-c2ccc3c(c2)OCO3)C1 (stereo unspecified)	-1	-2	+	-11	i
O=C(Nc1ccc(Cl)c(Cl)c1)C1CCN(c2nnc(-n3cccc3)s2)CC1	1	/	/	/	/
COc1ccc(CCN(Cc2cccs2)S(=O)(=O)c2ccc(C)c(C)c2)cc1OC	1	/	/	/	/
CN(C(=O)c1sc2nc(N3CCOCC3)c3c(c2c1N)CCCC3)c1ccccc1	-1	18	i	45	/
CC(C)OCCCn1c(=NC(=O)c2ccncc2)c(C#N)cc2c(=O)n3ccccc3nc21	-1	-6	i	-8	/
COc1ccc(-c2cc(C(=O)N3CCC3)c3ccccc3n2)cc1OC	-1	-8	i	-2	/
CCCNC(=O)N1C[C@H](O)COC[C@H]2O[C@@H](CC(=O)N[C@@H]3CCN(Cc4ccccc4)C3)CC[C@@H]21	4	/	i	/	/
Cc1c(-c2nc(-c3ccc(C(F)(F)F)cc3)no2)n(C)oc1=O	0	5	+	3	i
COc1ccc2cc(C(=O)N/N=C/c3cc(OC)c(OC)c(OC)c3)[nH]c2c1	0	4	+	6	+
COc1ccccc1CNC(=O)NC1CCN(CC(=O)Nc2ccc3c(c2)OCCO3)CC1	-1	/	/	/	/
N#Cc1ccc(Cl)cc1NC(=O)CN1C(=O)C(=O)N(CCC2=CCCCC2)C1=O	0	10	i	-24	/
CC1(C)C(O)=C(c2nc3ccccc3[nH]2)C(=N)N1c1ccccc1	-1	-8	+	-18	/
Cc1onc(-c2ccccc2)c1C(=O)Nc1sc2c(c1C(N)=O)CCC2	1	6	i	13	/
Nc1cc2nsnc2cc1Br	1	26	i	99*	/
